Data reported in publication PMC7819943, “Rice protein-binding microarrays: a tool to detect cis-acting elements near promoter regions in rice”.
Over roughly 68,000 sequences, “fluorescence intensity (a.u.)” has its median near 9,100; the highest 2% begin near 16,000. For the sample, the highest values were picked, then their nearest neighbours and some sequences at random.

Target: OsWRKY34 (Oryza sativa, UniProt Q0JBA9 1-250)
Assay: protein-binding microarray (RPBM); PBS, 2% BSA, 51.3 ng/ul salmon testes DNA, 50 uM zinc acetate, 200 nM TF, 25 C, 1 h; high values mean tight binding
Conditions: protein: recombinant; tags: N-terminal polyhistidine and DsRed monomer fusion (pET32a); label: CyDye5-dUTP incorporated in the synthesized complementary strand; 3' TTTTT single-stranded linker to array surface; dsDNA, one strand shown
Procedure, shortened: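 Using Ni–NTA, transcription factors fused N-terminally to polyhistidine and DsRed were purified after expression in E. coli BL21-CodonPlus. These were incubated at 200 nM with a blocked, double-stranded custom Agilent array for 1 h at 25 °C in a buffer containing 50 µM zinc acetate, and the array was washed. The binding signal is per-feature fluorescence intensity (arbitrary units) on an Axon 4000B scanner.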

Chain of OsWRKY34 (Q0JBA9 entry or part of it): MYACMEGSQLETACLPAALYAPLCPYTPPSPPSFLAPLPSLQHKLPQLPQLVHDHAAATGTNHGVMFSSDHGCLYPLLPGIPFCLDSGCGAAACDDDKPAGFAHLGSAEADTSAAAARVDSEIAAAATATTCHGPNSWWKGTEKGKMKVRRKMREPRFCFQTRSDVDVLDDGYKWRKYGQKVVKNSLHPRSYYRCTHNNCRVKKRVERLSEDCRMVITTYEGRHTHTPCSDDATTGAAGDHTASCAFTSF

Q: With “TCGAGCTGGGTGGGGTTTTTATATGGGAGGAGAGGCCGCGCGGAGTCACCTAGTGCAG” as the sequence, how does the binding signal read?
A: Its binding signal is 16800 fluorescence intensity (a.u.).

Q: With “CTCTCTCTGCTCGAGCCCGAGTAGCCCTCGTCGTCATTCTCGGAGTCACCTAGTGCAG” as the sequence, how does the binding signal read?
A: The binding signal was 8950 fluorescence intensity (a.u.).

Q: For “CTCGTTTACCTTACTCTCGCTTAGTTCGTTGAGGCATTTCCGGAGTCACCTAGTGCAG”, which binding signal is on record?
A: The binding signal was 14900 fluorescence intensity (a.u.).

Q: “TGCTGGTGGTGGTGGTGGGGATCGAGCCGCTCGCTTCGACCGGAGTCACCTAGTGCAG” was tested. Which binding signal did it give?
A: The binding signal was 11700 fluorescence intensity (a.u.).

Q: Which binding signal does the source give for “AAATCATTTAGAAACACAACCTTTTCCACTGTTCAGGATTCGGAGTCACCTAGTGCAG” here?
A: The binding signal was 8030 fluorescence intensity (a.u.).

Q: Which binding signal does the source give for “TTCACCCCGCTGCTCCGACGTCCTAGCCATCGCCGCCGCCCGGAGTCACCTAGTGCAG” here?
A: Its binding signal is 8600 fluorescence intensity (a.u.).

Q: For “CTGCCGCTCTGGTTCTCCAACTCTGCATACATATACCTCTCGGAGTCACCTAGTGCAG”, which binding signal is on record?
A: Its binding signal is 12000 fluorescence intensity (a.u.).

Q: How did the binding signal turn out when “GGGATTTTGTGTTTTTGGTTTTTCTGGAGGGTGCAGAAGGCGGAGTCACCTAGTGCAG” was run?
A: Its binding signal is 14700 fluorescence intensity (a.u.).

Q: “CTACCAACCTGTTCATCATGGCCCGACTCCATTCATGTCACGGAGTCACCTAGTGCAG” was tested. Which binding signal did it give?
A: Its binding signal is 10300 fluorescence intensity (a.u.).

Q: Which binding signal does the source give for “TTTGTGGGTGGTTTTGGGCTAAAGATTCCGTTTCTTTCGACGGAGTCACCTAGTGCAG” here?
A: Its binding signal is 9250 fluorescence intensity (a.u.).

Q: How did the binding signal turn out when “CTACTAGTACAGGCTATATCGCTTACTCCCTTTGTCCTAACGGAGTCACCTAGTGCAG” was run?
A: Its binding signal is 8420 fluorescence intensity (a.u.).

Q: How did the binding signal turn out when “CTCTTGCTGTTTCCTTTGCTCTGTTTCCTCTGCCTGCGCCCGGAGTCACCTAGTGCAG” was run?
A: Its binding signal is 8760 fluorescence intensity (a.u.).

Q: For “ACACTCTGCTGCATCTCTTATCCCTTCATCTCGGTCTTAACGGAGTCACCTAGTGCAG”, which binding signal is on record?
A: Its binding signal is 16600 fluorescence intensity (a.u.).

Q: With “TCGCTCTCGTTGGATTCGGTTTGGTTTGGTTTGGGCCATGCGGAGTCACCTAGTGCAG” as the sequence, how does the binding signal read?
A: Its binding signal is 18700 fluorescence intensity (a.u.).

Q: Which binding signal does the source give for “TCCGTCCATCCTCACTATCATTAGTACTACTGGTTCTTCTCGGAGTCACCTAGTGCAG” here?
A: The binding signal was 12200 fluorescence intensity (a.u.).

Q: With “AACGGTTCTTCTGGTCATTTCCAATTCGCCATCCGTCTGTCGGAGTCACCTAGTGCAG” as the sequence, how does the binding signal read?
A: Its binding signal is 8930 fluorescence intensity (a.u.).

Q: With “ATTCTGTATTTATTGTTTGCTGCATTCAGTTTGATTGGTTCGGAGTCACCTAGTGCAG” as the sequence, how does the binding signal read?
A: The binding signal was 13900 fluorescence intensity (a.u.).

Q: With “GTGCCTGTTTGCTTCAGTGATGCTGGTGGTGGTTGCCTAACGGAGTCACCTAGTGCAG” as the sequence, how does the binding signal read?
A: The binding signal was 9460 fluorescence intensity (a.u.).

Q: For “TGCGTACACTCCTTTGAAACCCCATTGCTATGTAGACAATCGGAGTCACCTAGTGCAG”, which binding signal is on record?
A: The binding signal was 8020 fluorescence intensity (a.u.).

Q: How did the binding signal turn out when “CTCTGTTGGTTTCTTGCGGTTTTGATTATTTGTTTGTGGTCGGAGTCACCTAGTGCAG” was run?
A: The binding signal was 11900 fluorescence intensity (a.u.).

Q: How did the binding signal turn out when “ACATTTCTGTTATTCCCCGCGGACAAGTCACAACTACTTCCGGAGTCACCTAGTGCAG” was run?
A: Its binding signal is 9830 fluorescence intensity (a.u.).

Q: With “TTCAAAATGTTTGATACCGTTGACTTTTTAGCACATTTTGCGGAGTCACCTAGTGCAG” as the sequence, how does the binding signal read?
A: Its binding signal is 29400 fluorescence intensity (a.u.).

Q: For “TACTTCCTTTGTCCCTAAATATTTGATGCCGTTGACTTTTCGGAGTCACCTAGTGCAG”, which binding signal is on record?
A: The binding signal was 23900 fluorescence intensity (a.u.).

Q: “TTATATTTTGGGACGGAGTATTACTTTGAATCCCTTTTCCCGGAGTCACCTAGTGCAG” was tested. Which binding signal did it give?
A: Its binding signal is 8280 fluorescence intensity (a.u.).

Q: With “TTTCCGGTTTTTCCAATATTTTTCGATACCGTTTTCATTTCGGAGTCACCTAGTGCAG” as the sequence, how does the binding signal read?
A: The binding signal was 12800 fluorescence intensity (a.u.).

Q: With “TGACACCGTTGACTTTTCGACCAATGTTTGACCATTCGTTCGGAGTCACCTAGTGCAG” as the sequence, how does the binding signal read?
A: The binding signal was 24400 fluorescence intensity (a.u.).

Q: “CGTTGACTTTTTAGTACGTGTTTGACCATTCGTCTTATTCCGGAGTCACCTAGTGCAG” was tested. Which binding signal did it give?
A: The binding signal was 30200 fluorescence intensity (a.u.).

Q: “TTGACATAAATTTTCAACCAACCCGTTGTTTTTGTTTTACCGGAGTCACCTAGTGCAG” was tested. Which binding signal did it give?
A: Its binding signal is 9250 fluorescence intensity (a.u.).

Q: How did the binding signal turn out when “ATATCTACTCCCGGTTTCTGCTGGATTCCTTCCTTTTTCTCGGAGTCACCTAGTGCAG” was run?
A: Its binding signal is 17500 fluorescence intensity (a.u.).

Q: With “GATTTAGTTTTAGTTTTTGTTTTTTTCCCACTTGGTTCTTCGGAGTCACCTAGTGCAG” as the sequence, how does the binding signal read?
A: Its binding signal is 9450 fluorescence intensity (a.u.).

Q: Which binding signal does the source give for “CGGCGGGCGGGAGGGCGGCGTTGATTTCGTTGGGGTTTGCCGGAGTCACCTAGTGCAG” here?
A: Its binding signal is 19100 fluorescence intensity (a.u.).

Q: Which binding signal does the source give for “GAACTAGTCCGCCTAATTGTTGGCTCTCTTATCTCTTCATCGGAGTCACCTAGTGCAG” here?
A: The binding signal was 12100 fluorescence intensity (a.u.).

Q: For “TGAGTCTTCACAATCCCATGTCACATGATCATGTGATCTTCGGAGTCACCTAGTGCAG”, which binding signal is on record?
A: Its binding signal is 9860 fluorescence intensity (a.u.).

Q: For “AATGTATGACGCCGTTGACTTTTTATCAAACGTTTGACCACGGAGTCACCTAGTGCAG”, which binding signal is on record?
A: The binding signal was 34800 fluorescence intensity (a.u.).

Q: How did the binding signal turn out when “CATCTTACCTTACGTCCACCGCATCTCATCCTTTGCTGTTCGGAGTCACCTAGTGCAG” was run?
A: The binding signal was 12200 fluorescence intensity (a.u.).

Q: How did the binding signal turn out when “TTGACGCCGTTGACTTTTCTAAACATATTTGACTATTCGTCGGAGTCACCTAGTGCAG” was run?
A: Its binding signal is 22300 fluorescence intensity (a.u.).

Q: “TTGGCCATGTTAATGTTTTACTGATCATCAATTTGGTTACCGGAGTCACCTAGTGCAG” was tested. Which binding signal did it give?
A: Its binding signal is 8980 fluorescence intensity (a.u.).

Q: With “CGTCGTGGCGGGTTCATCGGGAGGGGATTATTGATTTAGTCGGAGTCACCTAGTGCAG” as the sequence, how does the binding signal read?
A: The binding signal was 21100 fluorescence intensity (a.u.).

Q: “TAGTCTTTGTCGTTTCCATGTATAACTCTATTTATCTTTCCGGAGTCACCTAGTGCAG” was tested. Which binding signal did it give?
A: The binding signal was 12400 fluorescence intensity (a.u.).

Q: With “AGATTACGCCGTTAACTTTTTCTCACATGTTTGACCATTCCGGAGTCACCTAGTGCAG” as the sequence, how does the binding signal read?
A: Its binding signal is 11000 fluorescence intensity (a.u.).

Q: How did the binding signal turn out when “CTCTCTCATCTGATTCTTGCGTTTTTCCTGTGGTCCAATCCGGAGTCACCTAGTGCAG” was run?
A: Its binding signal is 12000 fluorescence intensity (a.u.).

Q: Which binding signal does the source give for “TATATATATGTGTGTGTGTGTGTGTGTGTGTGTGTGTGTGCGGAGTCACCTAGTGCAG” here?
A: Its binding signal is 10100 fluorescence intensity (a.u.).

Q: For “TCCGTTCCATCGTAATCCTTCTCCGATCCGAATTTGCTTCCGGAGTCACCTAGTGCAG”, which binding signal is on record?
A: Its binding signal is 9120 fluorescence intensity (a.u.).

Q: With “CATTTGACTTTTTTCTAGTCAAAGTTATTTATATTTAATTCGGAGTCACCTAGTGCAG” as the sequence, how does the binding signal read?
A: The binding signal was 14100 fluorescence intensity (a.u.).
